According to PubChem BioAssay AID651946 (Broad Institute, 2012):
Measured potencies and affinities stand elsewhere. Active and inactive are the calls of the source.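 The calls were made as follows: active = toxic compound whose fitted half-effect dose of signal loss is at most twice its top tested dose; inconclusive = flat fit losing 30 to 70% signal, or poor fit; inactive = the rest.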

Experiment: HeLa cell viability loss – plate reader, dry powder, cytotoxicity control, dose response (AID 651946)
Conditions: ATP luminescence (CellTiter-Glo), 48 h; series mostly up to 26 µM; activity change, negative = cytotoxicity: at the top concentration

Structure (SMILES) | activity change, negative = cytotoxicity
COc1ccc(-c2nnc(SCc3ccccn3)o2)cc1 | -23.8% (inactive)
FC(F)(F)Oc1cccc(-c2nnc(SCc3ccccc3)o2)c1 | 2.45% (inactive)
Clc1ccccc1-c1nnc(SCc2ccccc2)o1 | -12.7% (inactive)
N#Cc1ccc(-c2nnc(SCc3ccccc3)o2)cc1 | -16.1% (inactive)
c1ccc(CSc2nnc(-c3cscn3)o2)cc1 | 3.73% (inactive)
FC(F)(F)c1ccccc1CSc1nnc(-c2ccccc2)o1 | -7.53% (inactive)
Cc1ccc(CSc2nnc(-c3ccccc3)o2)cc1 | 9.57% (inactive)
c1ccc(-c2ccc(CSc3nnc(-c4ccccc4)o3)cc2)cc1 | -10.5% (inactive)
FC(F)(F)CNCCSc1nnc(-c2ccccc2)o1 | -5.52% (inactive)
Fc1cccc(-c2nnc(SCc3ccccc3)o2)c1 | 4.36% (inactive)
COc1cccc(-c2nnc(SCc3ccccc3)o2)c1 | -3.27% (inactive)
c1ccc(-c2nnc(SC3CCCCC3)o2)cc1 | 7.66% (inactive)
COc1ccc(-c2nnc(SCc3ccccc3)o2)cc1 | -3.91% (inactive)
O=S(=O)(Cc1ccccc1)c1nnc(-c2ccccc2)o1 | -6.44% (inactive)
CC1(O)CN(CCSc2nnc(-c3ccccc3)o2)C1 | -12.4% (inactive)
Fc1cccc(-c2nnc(SCc3ccccn3)o2)c1 | 18.9% (inactive)
COc1ccc(-c2nnc(SCc3ccc(Cl)cc3)o2)cc1 | -8.74% (inactive)
FC(F)(F)c1ccc(CSc2nnc(-c3ccccc3)o2)cc1 | 4.35% (inactive)
FC1(F)CCN(CCSc2nnc(-c3ccccc3)o2)CC1 | 0.895% (inactive)

Structure (SMILES) | activity change, negative = cytotoxicity
Clc1ccc(-c2nnc(SCc3cn(Cc4ccccc4)nn3)o2)cc1 | 2.21% (inactive)
c1ccc(CCc2nnc(SCc3ccccc3)o2)cc1 | 5.85% (inactive)
CN(Cc1ccccc1)c1nnc(-c2ccccc2)o1 | -1.41% (inactive)
COCCSc1nnc(-c2ccccc2)o1 | 6.23% (inactive)
Fc1ccc(Cn2cc(CSc3nnc(C4CCCC4)o3)nn2)cc1 | -6.02% (inactive)
c1ccc(-c2nnc(SCCN3CCOCC3)o2)cc1 | -3.35% (inactive)
c1ccc(CSc2nnc(C3CCCC3)o2)cc1 | -9.51% (inactive)
FC(F)(F)c1ccc(-c2nnc(SCc3ccccc3)o2)cc1 | 0.304% (inactive)
c1ccc(CSc2nnc(-c3ccncc3)o2)nc1 | 8.34% (inactive)
N#Cc1cccc(-c2nnc(SCc3ccccc3)o2)c1 | 22.6% (inactive)
FC(F)(F)Oc1ccc(-c2nnc(SCc3ccccc3)o2)cc1 | 9.74% (inactive)
c1ccc(-n2cc(CSc3nnc(C4CCCC4)o3)nn2)cc1 | 0.271% (inactive)
c1ccc(CSc2nnc(-c3ccncc3)o2)cc1 | 7.89% (inactive)
CS(=O)(=O)c1ccccc1-c1nnc(SCc2ccccc2)o1 | -4.85% (inactive)
Fc1cccc(CSc2nnc(-c3ccccc3)o2)c1 | -0.479% (inactive)
O=C(Cc1ccccc1)C(C(=O)c1nnc(-c2ccccc2)o1)c1ccccc1 (configuration not stated) | -1.18% (inactive)
Fc1ccc(Cn2cc(CSc3nnc(C4CCC4)o3)nn2)cc1 | -6.56% (inactive)
c1ccc(-n2cc(CSc3nnc(C4CCC4)o3)nn2)cc1 | -13.6% (inactive)
